Measurements reported in PubChem BioAssay (EPA / NIEHS).
The source made the active and inactive calls. The calls were made as follows: active = hit-call score of the fitted dose curve at least 0.9, where 1 is the maximum; inactive = score below 0.9.

Test: CCTE_Harrill_HTTr_Viability_MCF7: CCTE's 6-hour Cell Viability Assessment for the High-Throughput Transcriptomics (HTTr) Platform, in MCF-7 cells cultured in DMEM + 10% fetal bovine serum, Harrill Lab (AID 2284010)
Procedure, shortened: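 Cells were dosed with chemicals in an eight-point dilution series, imaged 6 hours later for propidium iodide uptake, and the endpoint was analyzed by bidirectional fitting against DMSO as negative control.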

Row | SMILES | outcome | AC50
1 | O=CCCl | inactive | –
2 | C[C@@H]1O[C@@H](O[C@H]2C[C@@H](O)[C@]3(CO)[C@H]4[C@H](O)C[C@]5(C)[C@@H](C6=CC(=O)OC6)CC[C@]5(O)[C@@H]4CC[C@]3(O)C2)[C@H](O)[C@H](O)[C@H]1O | inactive | –
3 | O=[N+]([O-])c1cccc2ccccc12 | inactive | –
4 | O=[N+]([O-])c1ccccc1O | inactive | –
5 | CCN(N=O)C(N)=O | inactive | –
6 | COC(=O)c1cc(Oc2ccc(Cl)cc2Cl)ccc1[N+](=O)[O-] | inactive | –
7 | Nc1ncn[nH]1 | inactive | –
8 | O=NN1CCCCCC1 | inactive | –
9 | CCOCn1c(-c2ccc(Cl)cc2)c(C#N)c(Br)c1C(F)(F)F | inactive | –
10 | C[C@]12CC[C@@H](O)C[C@@H]1CC[C@@H]1[C@@H]2CC[C@]2(C)C(=O)CC[C@@H]12 | inactive | –
11 | O=C1C=CC(=O)c2ccccc21 | – | 69.1 µM (active)
12 | C=CCN=C=S | inactive | –
13 | CCC[CH2][Sn]([Cl])([Cl])[CH2]CCC | inactive | –
14 | O=NN1CCOCC1 | inactive | –
15 | C1CCC(C2CCCCC2)CC1 | inactive | –
16 | N#CS | inactive | –
17 | C[C@H]1C(=O)O[C@@H]2CCN3CC=C(COC(=O)[C@](C)(O)[C@]1(C)O)[C@H]23 | inactive | –
18 | CCCSP(=S)(OCC)Oc1ccc(SC)cc1 (configuration not stated) | inactive | –
19 | CC1CC(=O)O1 (configuration not stated) | inactive | –

Row | SMILES | outcome | AC50
20 | CCOP(=S)(OCC)O/N=C(\C#N)c1ccccc1 | inactive | –
21 | CC(C=O)Cc1ccc2c(c1)OCO2 (configuration not stated) | inactive | –
22 | O=c1[nH]c2ccccc2n1C1CCN(CCCC(c2ccc(F)cc2)c2ccc(F)cc2)CC1 | – | 77.9 µM (active)
23 | COc1nn(C(=O)NS(=O)(=O)c2ccccc2OC(F)(F)F)c(=O)n1C | inactive | –
24 | Cc1cccc(C)c1NC(=O)CN1CCCC1=O | inactive | –
25 | OC[C@@H](O)[C@H]1O[C@@H]2O[C@H](C(Cl)(Cl)Cl)O[C@@H]2[C@H]1O | inactive | –
26 | Brc1ccc(Br)cc1 | inactive | –
27 | Oc1c(Br)cc(Br)cc1Br | inactive | –
28 | CCOC(=O)OC1=C(c2cc(C)ccc2C)C(=O)NC12CCC(OC)CC2 (configuration not stated) | inactive | –
29 | N#CCCC(Br)(C#N)CBr (configuration not stated) | inactive | –
30 | CC(C)(C)c1ccc(CCOc2ncnc3ccccc23)cc1 | inactive | –
31 | CCOP(=O)(OCC)OC(=CCl)c1ccc(Cl)cc1Cl | inactive | –
32 | OCCN(CCO)CCO | inactive | –
33 | CC(O)(CS(=O)(=O)c1ccc(F)cc1)C(=O)Nc1ccc(C#N)c(C(F)(F)F)c1 (configuration not stated) | inactive | –
34 | C[CH2][Hg][S]c1ccccc1C(=O)O | – | 49.1 µM (active)
35 | Cc1cc(SCc2sc(-c3ccc(C(F)(F)F)c(F)c3)nc2C)ccc1OCC(=O)O | inactive | –
36 | COCC(=O)N(c1c(C)cccc1C)[C@H](C)C(=O)OC | inactive | –
37 | Cc1cc(C(C)(C)c2ccc(O)c(C)c2)ccc1O | inactive | –
